Measured values from PubChem BioAssay (Tox21).
Values joined by “and” are separate entries in the source; they are usually repeats but may differ in a detail not shown here. Identical values can stand only once. Results filed as inconclusive are left out. Where a call stands in place of a potency, no number is given. A structure can be active in one record and inactive in another. Active and inactive are the calls of the source. Calls come from the whole dose curve; as a rule, active = well fitted inhibition curve with a large enough effect in the repeat runs; inconclusive = weak or mixed curves; inactive = no such curve, though single readings can be large or run the other way.

molecular target: Cytochrome P450 2C9 (Homo sapiens) (UniProt P11712); assay: Cytochrome P450 Family 2 Subfamily C Member 9 (CYP2C9) small molecule antagonists: luciferase reporter qHTS assay (AID 1671198); conditions: P450-Glo CYP2C9 enzyme assay, luciferin luminescence; series mostly up to 115 µM; note: nearly all actives have a fitted effect of over 50% in size
Source text: U.S. Tox21 Program National Center for Advancing Translational Sciences [NCATS] U.S. Environmental Protection Agency [EPA] National Institutes of Environmental Health Sciences [NIEHS] National Toxicology Program [NTP] U.S. Food and Drug Administration [FDA] Tox21 Assay Overview: Cytochrome P450 (CYP) enzymes are membrane-bound hemeproteins that play a key role in metabolism of drugs and xenobiotics. Evaluation of the effect of chemicals on CYP isozymes is useful to minimize the adverse drug reactions and toxicities in drug development process. Tox21 chemicals were tested for their effect on CYP enzyme activities by using P450-Glo (TM) screening systems (Promega Corporation, Madison, WI). These systems provide a luminescent method containing proluciferin substrates and are converted to luciferin products by CYP isozymes. The luciferin products formed are detected with a luciferin detection reagent, and the amount of light produced is proportional to CYP activity. P450-Glo (TM) CYP2C9 screening system (Catalog. No. V9790) was used to detect the compounds that interfere in CYP2C9 activity.
Tox21 Assay Protocol Summary: Two ul of enzyme-substrate mix was dispensed into medium binding white/solid 1536-well plates (Greiner Bio-One North America Inc., Monroe, NC) using a BioRaptr Flying Reagent Dispenser (FRD, Beckman Coulter, Brea, CA). […] The assay plates were incubated at room temperature for 10 min. Then 2 ul of NADPH regeneration solution was added to each well of the assay plates using an FRD and incubated at 37C for 1 h. The reaction was stopped by adding 4 ul of detection reagent using an FRD and after 20 min incubation at room temperature the luminescence signal was measured using a ViewLux plate reader (Perkin Elmer, Shelton, CT). Data were expressed as relative luminescence units.
Potency is the fitted concentration of half-maximal effect.

Cytochrome P450 2C9 (Homo sapiens), sequence (P11712 whole entry, looked up): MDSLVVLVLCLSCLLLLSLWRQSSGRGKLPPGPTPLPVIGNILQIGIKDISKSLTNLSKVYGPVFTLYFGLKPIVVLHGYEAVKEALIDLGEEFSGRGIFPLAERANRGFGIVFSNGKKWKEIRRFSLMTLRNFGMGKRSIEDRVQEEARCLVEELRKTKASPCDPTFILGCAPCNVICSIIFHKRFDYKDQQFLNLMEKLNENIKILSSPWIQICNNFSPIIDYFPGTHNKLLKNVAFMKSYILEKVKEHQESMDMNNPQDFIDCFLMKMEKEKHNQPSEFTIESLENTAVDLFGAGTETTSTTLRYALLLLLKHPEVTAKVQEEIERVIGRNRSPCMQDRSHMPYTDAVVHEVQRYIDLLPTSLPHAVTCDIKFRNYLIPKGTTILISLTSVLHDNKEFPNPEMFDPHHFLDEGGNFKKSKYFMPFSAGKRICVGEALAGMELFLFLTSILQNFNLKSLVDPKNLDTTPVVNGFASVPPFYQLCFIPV

SMILES	Potency
O=C(O)c1cc(Oc2ccc(C(F)(F)F)cc2Cl)ccc1[N+](=O)[O-]	21.9 µM (active) and 35.6 µM (active) and 31.9 µM (active)
Nc1cccc(Cl)c1	71.8 µM (active) and inactive
COc1cc(-c2ccc(N)c(OC)c2)ccc1N	12.7 µM (active) [middle of 4 runs]
C=CC(=O)OCCCCCC(C)C	inactive
CCOC(=O)CC(SP(=O)(OC)OC)C(=O)OCC (stereo not given)	67.5 µM (active) and 71 µM (active)
Cc1cccc(C)c1N	inactive
O=C(O)C(Br)Br	inactive
CNC(=O)O/N=C(\SC)C(=O)N(C)C	inactive
CCCCC(CC)C(=O)Cl (stereo not given)	inactive
O=C(O)CCCc1ccc(N(CCCl)CCCl)cc1	inactive
O=[N+]([O-])c1cc([As](=O)(O)O)ccc1O	inactive
O=S(=O)(O)OOS(=O)(=O)O	inactive
Cc1ccc(N)cc1	40.2 µM (active)
C=CC#N	inactive
Cc1cc(Cl)ccc1OC(C)C(=O)O (stereo not given)	44.1 µM (active) and inactive
ClC(Cl)c1ccccc1	inactive
CCNc1nc(Cl)nc(NC(C)C)n1	inactive
Cc1cc(O)ccc1Cl	inactive
CNC(=O)O/N=C/C(C)(C)S(C)=O (stereo not given)	inactive
COP(=S)(OC)SCN1C(=O)c2ccccc2C1=O	4.02 µM (active) and 2.52 µM (active) and 1.74 µM (active)

SMILES	Potency
Cc1ccccc1N	40.7 µM (active) and 79.6 µM (active) and 35.6 µM (active)
OC[C@@H](O)[C@H]1O[C@@H]2O[C@H](C(Cl)(Cl)Cl)O[C@@H]2[C@H]1O	inactive
CCOP(=S)(OCC)Oc1ccc([N+](=O)[O-])cc1	1.61 µM (active) and 976 nM (active)
COP(=S)(OC)Oc1ccc(SC)c(C)c1	7.02 µM (active) and 6.33 µM (active) and 6.92 µM (active)
Cl/C=C/Cl	inactive
CCCOC(=O)c1ccccc1C(=O)OCCC	32.2 µM (active) and 35.6 µM (active)
Nc1ccc(N)cc1	11.3 µM (active) and 28.3 µM (active) and 8.71 µM (active)
CN(C)C(=O)Cl	inactive
CNCC(O)c1ccc(O)cc1 (stereo not given)	inactive
CSc1nnc(C(C)(C)C)c(=O)n1N	inactive
Nc1ccc([As](=O)(O)O)cc1	inactive
N#Cc1cccc(C#N)c1	inactive
Nc1cc(Cl)cc(Cl)c1	inactive
C=C(C)C(=O)OCC(CC)CCCC (stereo not given)	inactive
CN1C(=O)CCS(=O)(=O)C1c1ccc(Cl)cc1 (stereo not given)	inactive
FC(F)(F)c1ccc(Cl)cc1	inactive
COC(C)(C)CCCC(C)C/C=C/C(C)=C/C(=O)OC(C)C (stereo not given)	62.2 µM (active) and 17.4 µM (active)
Clc1cnc(Oc2ccc(Oc3ncc(Cl)cc3Cl)cc2)c(Cl)c1	inactive
Cc1cccc(N)c1	8.96 µM (active) and 35.6 µM (active)
CN(C)C(=O)C(c1ccccc1)c1ccccc1	62.3 µM (active)
